Assay outcomes: PubChem BioAssay, several laboratories
SKN-1 inh – inhibitors of C. elegans SKN-1; C. elegans VP596 Pgst-4::GFP/RFP ratio, acrylamide-induced, 24 h; inhibition, % at 21.8 µM; 360,000 tested, 0.49% active;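 active means interference check ratio from 0.5 to 1.5 plus GFP to RFP signal ratio inhibition reaching or exceeding a fixed threshold, cut at about 30% in these data, passing the limit was not always enough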
CendR NRP1 mod – alters CendR peptide binding to human NRP-1; O14786; FAM-RPARPAR peptide binding to NRP-1, fluorescence polarization; inhibition, % at 25 µM; 360,000 tested, 0.85% active; AID 602438;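 active means inhibition or corrected inhibition above about 18%, plus a signal ratio from 0.5 to 1.5, limit read from the data, passing the limit was not always enough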
Target sequence (O14786 whole entry, looked up): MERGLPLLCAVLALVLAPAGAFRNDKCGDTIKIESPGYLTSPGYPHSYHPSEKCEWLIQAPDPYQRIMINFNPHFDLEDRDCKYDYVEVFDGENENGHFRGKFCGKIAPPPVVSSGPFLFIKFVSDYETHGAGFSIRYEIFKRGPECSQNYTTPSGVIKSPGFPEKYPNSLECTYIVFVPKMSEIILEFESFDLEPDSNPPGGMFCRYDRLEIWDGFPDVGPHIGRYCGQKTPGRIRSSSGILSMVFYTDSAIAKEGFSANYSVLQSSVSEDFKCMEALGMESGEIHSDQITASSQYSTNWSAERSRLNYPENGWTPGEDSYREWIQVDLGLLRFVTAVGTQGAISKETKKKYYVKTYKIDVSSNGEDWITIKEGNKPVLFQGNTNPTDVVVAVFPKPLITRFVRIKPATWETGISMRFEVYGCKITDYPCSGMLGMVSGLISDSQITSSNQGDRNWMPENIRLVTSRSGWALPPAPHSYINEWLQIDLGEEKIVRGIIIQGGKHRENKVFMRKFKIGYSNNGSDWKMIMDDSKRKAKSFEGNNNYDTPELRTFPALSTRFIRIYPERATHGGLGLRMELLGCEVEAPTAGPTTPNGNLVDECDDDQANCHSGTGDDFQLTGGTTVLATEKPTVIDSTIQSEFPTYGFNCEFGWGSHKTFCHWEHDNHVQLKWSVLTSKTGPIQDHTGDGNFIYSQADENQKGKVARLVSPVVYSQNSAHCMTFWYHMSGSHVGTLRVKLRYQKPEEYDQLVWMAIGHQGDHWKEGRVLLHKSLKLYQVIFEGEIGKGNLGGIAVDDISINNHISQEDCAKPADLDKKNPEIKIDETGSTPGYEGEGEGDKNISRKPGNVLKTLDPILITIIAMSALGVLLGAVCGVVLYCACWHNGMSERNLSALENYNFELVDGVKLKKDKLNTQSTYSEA
MEKK3 PB1 HTS – raises or lowers MEK5 binding to the human MEKK3 PB1 domain; Q99759; bead-based flow cytometry, Alexa488-MEK5 binding to MEKK3; actives lie on both sides; 0 = blocked by unlabeled MEK5, 100 = vehicle; binding response (% of control), % at 10 µM; 290,000 tested, 1.4% active;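 active means binding response more than 3 SD above or below the average of its plate-row segment, actives on both sides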;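 further: Alexa488 bead fluorescence after subtracting the streptavidin-only scavenger bead signal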
MEKK2 WT-MEK5 – raises or lowers MEK5 binding to wildtype human MEKK2 PB1 domain. binding response (% of control), % at 10 µM. Q9Y2U5. bead flow cytometry, Alexa488-MEK5 binding to MEKK2 WT; actives lie on both sides. 290,000 tested, 1.1% active. AID 1531; in the data active means binding response below about 67% or above about 130%
MEKK2 mut-MEK5 – signal of MEK5 binding to mutant human MEKK2 PB1 domain | bead flow cytometry, Alexa488-MEK5 binding to MEKK2 mutant | percent response, % at 10 µM | AID 1530 | 290,000 tested, 0.35% active; in the data active means percent response above about 24%, passing the limit was not always enough
MEKK2wt confirm – raises or lowers MEK5 binding to wildtype human MEKK2, retest; AID 1892; binding response (% of control), % at 10 µM; bead flow cytometry, Alexa488-MEK5 binding to MEKK2 WT; actives lie on both sides; 5,900 tested, 2.4% active; shares compounds with MEKK3 PB1 HTS; in the data active means binding response below about 16% or above about 210%; inactive means in between
MEKK2mut confirm – signal of MEK5 binding to mutant human MEKK2, retest; percent response, % at 10 µM; AID 1893; shares compounds with MEKK3 PB1 HTS; 5,900 tested, 2% active; bead flow cytometry, Alexa488-MEK5 binding to MEKK2 mutant; in the data active means percent response mostly above about 71%, no sharp cut-off; inactive means mostly below about 38%;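 further: higher means compound restores mutant binding toward wildtype level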
MEKK3 confirm – confirmation of inhibitors of MEK5 binding to human MEKK3; shares compounds with MEKK3 PB1 HTS; bead flow cytometry, Alexa488-MEK5 binding to MEKK3; hits give low values; binding response (% of control), % at 10 µM; 5,900 tested, 1.8% active;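 active means binding response below 72% of control, or above a set upper limit, though filed actives all read lower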;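 further: 100% = DMSO only wells and 0% = binding blocked by excess unlabeled MEK5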
Numbers without * were called inactive; nt = no result given; [ ] = dose if it differs, or a comment. In the library only some 3.2% were active in any assay of this set; here they are far more common.

SMILES	SKN-1 inh	CendR NRP1 mod	MEKK3 PB1 HTS	MEKK2 WT-MEK5	MEKK2 mut-MEK5	MEKK2wt confirm	MEKK2mut confirm	MEKK3 confirm
O=C(Nc1ccc(F)c(Cl)c1)[C@@H]1O[C@H](CO)[C@H](O)[C@H](O)[C@H]1O	19	1	nt	nt	nt	nt	nt	nt
c1cc2c(cc1C1CCCCC1)c1c3n2CCCNC3CCC1 (stereo not drawn)	7	-7	93	165*	18	157	25	104
CC(C)CN(C(=O)COC(=O)C12CC3CC(CC(O)(C3)C1)C2)C1CCS(=O)(=O)C1 (stereo not drawn)	-19	-2	0.0*[inhibitor]	0.0*[inhibitor]	-17	101	-6	100
CS(=O)(=O)N1CCN(c2ccc([N+](=O)[O-])cc2F)CC1	7	5	75*[inhibitor]	79	-16	101	13	104
N=C(N)SCc1nc2ccccc2c(=O)n1-c1ccccc1Cl	-7	-4	135*	128	10	100	2	102
COc1cc(C)ccc1OCCCOc1c(Cl)cccc1Cl	15	0	133*	106	0	102	-2	102
O=S(=O)(NCC(c1ccc2c(c1)OCO2)N1CCOCC1)c1ccc(Cl)cc1 (stereo not drawn)	6	-5	nt	nt	nt	nt	nt	nt
COc1cccc(/C=N/NC(=O)CCc2n[nH]c(=O)[nH]c2=O)c1O	8	-6	128*	103	0	109	5	103
Cc1cnc(C(=O)Nc2cccc3ncccc23)cn1	-12	7	102	102	0	nt	nt	nt
COc1ccc(CCN2CCCC(CN(C)Cc3cc(Cl)c(O)c(OC)c3)C2)cc1 (stereo not drawn)	11	0	112	135*	25*	132	24	107
C[C@H]1CNC(=O)c2c(C(=O)Nc3ccc(CNC(=O)OC(C)(C)C)cc3)ncn21	4	-9	nt	nt	nt	nt	nt	nt
OC(COc1ccc(CNCCc2ccccc2F)cc1)CN1CCCCC1 (stereo not drawn)	1	-2	102	168*	58*	140	15	109
CCN(CC)c1ccc(-n2c(O)c(C=C3N=c4ccccc4=N3)sc2=S)cc1	-7	-1	153*	99	0	97	5	105
COc1ccc(Cc2nc(-c3ccc(Br)cc3)no2)cc1	16	-2	106	106	6	nt	nt	nt
COc1cc(C(C)=O)ccc1OC(=O)N1CCOCC1	21	-12	nt	nt	nt	nt	nt	nt
Cc1cc(Sc2nc(N(C)C)nc(N(C)C)n2)nc(Cl)n1	-5	-1	137*	121	5	107	1	103
CCc1ccc(CN2CCC(C(=O)Nc3ccc(Oc4ccccc4)nc3)CC2)o1	13	14	103	112	4	nt	nt	nt
C=CCNC(=O)c1ccc(-c2ccc([N+](=O)[O-])cc2)o1	14	0	194*	113	1	103	-6	101
O=C(Nc1ccc(CN2CCCCC2)cc1)Nc1ccc(Br)cc1Cl	-5	6	113	165*	11	144	20	104
Cc1[nH]nc(SCC(=O)NCc2ccc(F)cc2)c1[N+](=O)[O-]	3	-2	131*	103	-1	104	2	101
CCN(CC)C(=O)COc1coc(CN2CCN(c3ccccc3F)CC2)cc1=O	9	2	102	101	0	nt	nt	nt
O=C(NCc1ccco1)NC12CC3CC(CC(C3)C1)C2	-16	-6	81*[inhibitor]	91	-13	98	0	97
Cc1ccc(-n2ncc3c(NNC(=O)Cc4ccccc4)ncnc32)cc1	3	13	143*	108	1	104	9	106
CCOc1ccc(OCCC(=O)N(CCOC)c2c(N)n(Cc3ccccc3)c(=O)[nH]c2=O)cc1	11	5	nt	nt	nt	nt	nt	nt
COc1ccc(C(N)c2csc(Nc3ccc(S(C)(=O)=O)cc3)n2)cc1 (stereo not drawn)	6	3	nt	nt	nt	nt	nt	nt
SMILES	SKN-1 inh	CendR NRP1 mod	MEKK3 PB1 HTS	MEKK2 WT-MEK5	MEKK2 mut-MEK5	MEKK2wt confirm	MEKK2mut confirm	MEKK3 confirm
CC(C)c1cc(C(=O)Nc2cc(Br)ccc2O)no1	6	-3	96	94	-4	nt	nt	nt
O=C(NCCSc1ccccc1)c1ccccc1Cl	6	-8	156*	110	1	102	-2	104
CSc1ncccc1C(=O)N1CCCC(N2CCN(c3ccccc3C)CC2)C1 (stereo not drawn)	13	1	nt	nt	nt	nt	nt	nt
Cc1cc(OC(C)C(=O)NCC(O)c2ccccc2)c2c(C)cc(=O)oc2c1 (stereo not drawn)	15	14	98	102	-4	nt	nt	nt
CCCCN1C(=O)C(CC(=O)NCCc2ccccn2)CC(C(=O)N2CCCCCC2)=C1C (stereo not drawn)	-10	0	nt	nt	nt	nt	nt	nt
Cc1ccccc1Nc1nc(NCc2ccco2)c2ccccc2n1	-3	-1	104	149*	35	169	55	104
Cc1ccc(N(Cc2cc3ccc(C)cc3[nH]c2=O)C(=O)c2ccco2)c(C)c1	-6	1	132*	117	22	102	5	107
C#CCOCCOCCOCCNc1nc(N2CCN(C(=O)[C@H]([C@@H](C)CC)n3cc([C@@H](N)CO)nn3)CC2)nc(N2CCN(C(=O)[C@H](Cc3cc4ccccc4[nH]3)n3cc([C@@H](N)C(C)CC)nn3)CC2)n1 (stereo partly drawn)	nt	nt	107	181*	56*	175	87*	104
Nc1cc(N2CCOCC2)c(Cl)cc1[N+](=O)[O-]	12	2	73*[inhibitor]	95	-2	97	-2	103
CCC1CCCCN1C(=O)CSC1=NN2CCCC(=O)N=C2S1 (stereo not drawn)	-2	7	132*	124	27	83	-10	83
COc1cc(O)c(C(CC(=O)N2CCCCC2)c2ccc3c(c2)OCO3)c(OC)c1 (stereo not drawn)	19	-2	122	140*	4	102	-1	103
CC(CNC(=O)CC(C)(C)C)NC(=O)CC(C)(C)C (stereo not drawn)	6	1	123*	102	7	94	0	102
COc1ccc(OCc2cc(-c3ccc(Cl)cc3)no2)cc1	9	1	83	81	-17	nt	nt	nt
CCCCNS(=O)(=O)c1ccc(Br)cc1N1CCC[C@H]1CO	3	1	nt	nt	nt	nt	nt	nt
